# Active and inactive are the calls of the source.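 Rule for the calls, unless noted: active = mean inhibition above 46.68%, the untreated control wells mean plus 3 SD; inactive = the rest.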
# Molecular target: Nuclear receptor coactivator 1 (Homo sapiens) (UniProt Q15788)
# Assay: SRC1 coactivator transcriptional activity inhibitors, confirmation, cell-based, luminescence, quadruplicate (AID 588820);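 note: 0% = DMSO wells and 100% = gossypol 36 µM treated wells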
# Settings: HEK293 GAL4-SRC1 luciferase reporter, at 3.6 µM, stronger effect = higher value
# Chain of Nuclear receptor coactivator 1 (Homo sapiens) (Q15788 whole entry, looked up): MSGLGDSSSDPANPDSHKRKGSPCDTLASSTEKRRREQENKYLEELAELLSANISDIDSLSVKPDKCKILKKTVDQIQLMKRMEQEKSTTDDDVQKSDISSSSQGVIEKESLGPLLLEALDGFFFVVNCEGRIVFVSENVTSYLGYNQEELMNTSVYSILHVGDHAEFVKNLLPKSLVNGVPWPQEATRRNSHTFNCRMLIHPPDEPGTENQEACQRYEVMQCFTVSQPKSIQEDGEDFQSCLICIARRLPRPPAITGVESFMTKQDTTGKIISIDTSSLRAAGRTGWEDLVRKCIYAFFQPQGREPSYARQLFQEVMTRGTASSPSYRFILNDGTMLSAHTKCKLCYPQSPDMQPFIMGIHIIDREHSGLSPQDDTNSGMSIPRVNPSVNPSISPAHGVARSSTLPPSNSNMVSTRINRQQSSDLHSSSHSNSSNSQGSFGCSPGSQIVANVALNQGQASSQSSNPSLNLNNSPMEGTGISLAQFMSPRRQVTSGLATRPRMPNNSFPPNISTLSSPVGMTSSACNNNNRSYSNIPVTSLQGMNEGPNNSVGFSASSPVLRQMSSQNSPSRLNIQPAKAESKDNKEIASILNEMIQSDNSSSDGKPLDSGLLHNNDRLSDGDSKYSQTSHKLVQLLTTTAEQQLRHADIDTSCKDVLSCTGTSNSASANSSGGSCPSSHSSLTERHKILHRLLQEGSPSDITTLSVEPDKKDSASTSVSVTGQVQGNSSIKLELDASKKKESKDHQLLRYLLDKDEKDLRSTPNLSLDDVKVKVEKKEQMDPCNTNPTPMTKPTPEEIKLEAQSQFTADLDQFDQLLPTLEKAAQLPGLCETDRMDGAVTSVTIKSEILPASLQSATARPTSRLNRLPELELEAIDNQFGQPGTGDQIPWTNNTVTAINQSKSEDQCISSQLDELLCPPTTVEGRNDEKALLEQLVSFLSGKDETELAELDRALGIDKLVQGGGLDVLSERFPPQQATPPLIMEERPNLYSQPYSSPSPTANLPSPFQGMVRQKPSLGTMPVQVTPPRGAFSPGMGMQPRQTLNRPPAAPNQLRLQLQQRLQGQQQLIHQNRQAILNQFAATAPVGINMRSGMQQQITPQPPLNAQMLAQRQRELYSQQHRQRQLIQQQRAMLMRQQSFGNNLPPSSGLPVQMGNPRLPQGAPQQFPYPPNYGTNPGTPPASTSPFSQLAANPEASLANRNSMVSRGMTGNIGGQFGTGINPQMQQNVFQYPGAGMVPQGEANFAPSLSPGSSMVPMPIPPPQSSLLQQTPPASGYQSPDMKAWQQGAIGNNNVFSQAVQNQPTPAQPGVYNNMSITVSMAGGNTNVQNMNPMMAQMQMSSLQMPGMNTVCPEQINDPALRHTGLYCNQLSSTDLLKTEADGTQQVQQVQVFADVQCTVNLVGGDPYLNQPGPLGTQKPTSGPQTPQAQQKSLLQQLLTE
row,SMILES,inhibition
1,COc1ccc(CCn2c(-c3ccco3)nc3ccccc3c2=O)cc1OC,-30.6% (inactive)
2,O=c1[nH]c(CSc2nc3ccccc3o2)nc2c1cnn2-c1ccccc1,-22.6% (inactive)
3,CCOC(=O)C(Cc1c(F)cccc1Cl)c1ccno1 (stereo not given),-2.31% (inactive)
4,COc1cccc2c1OC1(C)CC2NC(=O)N1c1cccc(C(=O)Nc2ccc3c(c2)OCCO3)c1 (stereo not given),-28.6% (inactive)
5,COCCn1c(C)cc(/C=C2/NC(=O)N(c3cccc(Cl)c3)C2=O)c1C,-34.5% (inactive)
6,COc1ccc(NC(=O)c2ccccc2Cl)cc1NC(=O)CN1CCOCC1,-11.8% (inactive)
7,CCOC(=O)CSc1cc(-c2ccccc2)nc2ncnn12,17.9% (inactive)
8,Cc1c(C(=O)N2CCN(Cc3ccc4c(c3)OCO4)CC2)sc2ncnc(N3CCN(c4ccccc4F)CC3)c12,-22.2% (inactive)
9,COc1ccccc1CNC(=O)Cn1nnnc1CN(C)C(C)C,-0.61% (inactive)
10,CCOc1ccc(NC(=O)NCCCSC2CCCCC2)cc1,-7.9% (inactive)
11,CC(C)(C)c1ccc(OCCC(=O)NNC(=O)c2ccncc2)cc1,-13.7% (inactive)
12,c1ccc(Cc2nnc3sc(-c4ccncc4)nn23)cc1,5.92% (inactive)
13,Cc1ccc(C(=O)Nc2c3c(nn2C(C)(C)C)CS(=O)(=O)C3)cc1[N+](=O)[O-],-11% (inactive)
14,O=C(CCn1cnc(-c2ccccc2)c1-c1ccccc1)N/N=C/c1ccccc1O,18.6% (inactive)
15,COc1cc(C(=O)Nc2cccc(-c3cn4cccnc4n3)c2)cc(OC)c1OC,-27.4% (inactive)
16,COc1ccc(Nc2cc(C)nc(NCc3ccccc3)n2)cc1,12.3% (inactive)
17,CN(Cc1ccc(F)cc1)C(=O)c1cccc(S(=O)(=O)N2CCN(c3ccccc3)CC2)c1,-0.46% (inactive)
18,CCOc1ncccc1C(=O)NC(C)CCc1ccccc1 (stereo not given),0.01% (inactive)
19,NS(=O)(=O)c1ccc(CNC(=O)c2cnccn2)cc1,-22.2% (inactive)
20,Fc1cc2[nH]cnc2cc1Cl,-2.02% (inactive)

row,SMILES,inhibition
1,NS(=O)(=O)c1ccc(NC(=O)CCCCC(=O)Nc2ccc(S(N)(=O)=O)cc2)cc1,-1.93% (inactive)
2,COCCN1C2=C(C(=O)CC(C)(C)C2)C(c2ccc(OC)c(OC)c2)C2=C1CC(C)(C)CC2=O,-10.8% (inactive)
3,COc1ccc(C(=O)Cn2c(Br)nc3c2c(=O)n(C)c(=O)n3C)cc1,-2.41% (inactive)
4,C=CCSc1nnc(-c2cc(C(C)(C)C)nn2Cc2ccc(F)cc2)n1C,1.92% (inactive)
5,Cc1ccc2cc3cc(C(=O)NCc4ccco4)oc3nc2c1,-10% (inactive)
6,CCNc1nc(NC(C)(C)C)nc(N2CCCCC2)n1,8.01% (inactive)
7,NS(=O)(=O)c1ccc(N=Nc2c(O)ccc3ccccc23)cc1,7.96% (inactive)
8,COc1ccc(CCNc2ncnc3c2[nH]c2cc(OC)c(OC)cc23)cc1OC,-33.2% (inactive)
9,Cc1cc(NC(=O)CN2CCN(S(=O)(=O)c3ccc4ccccc4c3)CC2)no1,-3.08% (inactive)
10,COC(=O)c1cccc(NC(=O)c2ccc[n+]([O-])c2)c1,-21.8% (inactive)
11,O=C(c1ccccc1)c1sc(Nc2ccc3c(c2)OCO3)nc1-c1ccccc1,13.9% (inactive)
12,CNC(=O)CCCN1C(=O)c2ccccc2Sc2ncccc21,-2.17% (inactive)
13,Cc1cc(Br)cn2c(Cc3ccsc3)c(-c3ccc(F)cc3)nc12,6.68% (inactive)
14,COc1ccc(C(O)(C(C)C)C(CN2CCOCC2)c2ccc(Cl)cc2)cc1 (stereo not given),16.2% (inactive)
15,CCN(CC(=O)Nc1c(F)cccc1F)C(=O)/C=C/c1ccc(S(=O)(=O)N2CCCCCC2)cc1,-10.1% (inactive)
16,CCc1cc(=O)[nH]c(SCC(=O)NCc2ccc3c(c2)OCO3)n1,-4.66% (inactive)
17,CN1CCN(CCC(=O)N/N=C/c2cc3c(cc2[N+](=O)[O-])OCO3)CC1,-2.3% (inactive)
18,O=S(=O)(c1cccc(C(F)(F)F)c1)N1c2ccccc2-n2cccc2C1c1cccnc1 (stereo not given),12.9% (inactive)
19,Cc1ccc(O)c(C(=O)c2cnn(C(=O)COc3ccc(Cl)cc3)c2)c1,23.6% (inactive)
20,CN(C)S(=O)(=O)c1ccc(N2CCCC2)c(C(=O)OCC(=O)NC2(C#N)CCCCC2)c1,4.07% (inactive)

# Test system: not listed separately
# Assay: VP16 transactivation inhibitors, counter-screen for SRC1 inhibitor project, cell-based, luminescence, high throughput (AID 588824; in the data active = inhibition above about 25%)
# Settings: cell-based VP16 transactivation luciferase luminescence; at 3.6 µM; stronger effect = higher value
row,SMILES,inhibition
1,COc1ccc(CCn2c(-c3ccco3)nc3ccccc3c2=O)cc1OC,-17.7% (inactive)
2,O=c1[nH]c(CSc2nc3ccccc3o2)nc2c1cnn2-c1ccccc1,4.42% (inactive)
3,CCOC(=O)C(Cc1c(F)cccc1Cl)c1ccno1 (stereo not given),-14.2% (inactive)
4,COc1cccc2c1OC1(C)CC2NC(=O)N1c1cccc(C(=O)Nc2ccc3c(c2)OCCO3)c1 (stereo not given),-19.2% (inactive)
5,COCCn1c(C)cc(/C=C2/NC(=O)N(c3cccc(Cl)c3)C2=O)c1C,-40.5% (inactive)
6,COc1ccc(NC(=O)c2ccccc2Cl)cc1NC(=O)CN1CCOCC1,-7.93% (inactive)
7,CCOC(=O)CSc1cc(-c2ccccc2)nc2ncnn12,4.7% (inactive)
8,Cc1c(C(=O)N2CCN(Cc3ccc4c(c3)OCO4)CC2)sc2ncnc(N3CCN(c4ccccc4F)CC3)c12,18.3% (inactive)
9,COc1ccccc1CNC(=O)Cn1nnnc1CN(C)C(C)C,9.79% (inactive)
10,CCOc1ccc(NC(=O)NCCCSC2CCCCC2)cc1,-11.4% (inactive)
11,CC(C)(C)c1ccc(OCCC(=O)NNC(=O)c2ccncc2)cc1,-5.17% (inactive)
12,c1ccc(Cc2nnc3sc(-c4ccncc4)nn23)cc1,-1.52% (inactive)
13,Cc1ccc(C(=O)Nc2c3c(nn2C(C)(C)C)CS(=O)(=O)C3)cc1[N+](=O)[O-],-9.8% (inactive)
14,O=C(CCn1cnc(-c2ccccc2)c1-c1ccccc1)N/N=C/c1ccccc1O,11.4% (inactive)
15,COc1cc(C(=O)Nc2cccc(-c3cn4cccnc4n3)c2)cc(OC)c1OC,-27.3% (inactive)
16,COc1ccc(Nc2cc(C)nc(NCc3ccccc3)n2)cc1,23.2% (inactive)
17,CN(Cc1ccc(F)cc1)C(=O)c1cccc(S(=O)(=O)N2CCN(c3ccccc3)CC2)c1,15% (inactive)
18,CCOc1ncccc1C(=O)NC(C)CCc1ccccc1 (stereo not given),-0.39% (inactive)
19,NS(=O)(=O)c1ccc(CNC(=O)c2cnccn2)cc1,-8.37% (inactive)
20,Fc1cc2[nH]cnc2cc1Cl,-5.47% (inactive)

row,SMILES,inhibition
1,NS(=O)(=O)c1ccc(NC(=O)CCCCC(=O)Nc2ccc(S(N)(=O)=O)cc2)cc1,-4.87% (inactive)
2,COCCN1C2=C(C(=O)CC(C)(C)C2)C(c2ccc(OC)c(OC)c2)C2=C1CC(C)(C)CC2=O,12% (inactive)
3,COc1ccc(C(=O)Cn2c(Br)nc3c2c(=O)n(C)c(=O)n3C)cc1,11.5% (inactive)
4,C=CCSc1nnc(-c2cc(C(C)(C)C)nn2Cc2ccc(F)cc2)n1C,4.7% (inactive)
5,Cc1ccc2cc3cc(C(=O)NCc4ccco4)oc3nc2c1,36% (active)
6,CCNc1nc(NC(C)(C)C)nc(N2CCCCC2)n1,12.6% (inactive)
7,NS(=O)(=O)c1ccc(N=Nc2c(O)ccc3ccccc23)cc1,4.7% (inactive)
8,COc1ccc(CCNc2ncnc3c2[nH]c2cc(OC)c(OC)cc23)cc1OC,-14.5% (inactive)
9,Cc1cc(NC(=O)CN2CCN(S(=O)(=O)c3ccc4ccccc4c3)CC2)no1,-1.04% (inactive)
10,COC(=O)c1cccc(NC(=O)c2ccc[n+]([O-])c2)c1,4.7% (inactive)
11,O=C(c1ccccc1)c1sc(Nc2ccc3c(c2)OCO3)nc1-c1ccccc1,18.1% (inactive)
12,CNC(=O)CCCN1C(=O)c2ccccc2Sc2ncccc21,-3.21% (inactive)
13,Cc1cc(Br)cn2c(Cc3ccsc3)c(-c3ccc(F)cc3)nc12,-0.27% (inactive)
14,COc1ccc(C(O)(C(C)C)C(CN2CCOCC2)c2ccc(Cl)cc2)cc1 (stereo not given),13.8% (inactive)
15,CCN(CC(=O)Nc1c(F)cccc1F)C(=O)/C=C/c1ccc(S(=O)(=O)N2CCCCCC2)cc1,6.23% (inactive)
16,CCc1cc(=O)[nH]c(SCC(=O)NCc2ccc3c(c2)OCO3)n1,1.83% (inactive)
17,CN1CCN(CCC(=O)N/N=C/c2cc3c(cc2[N+](=O)[O-])OCO3)CC1,-2.21% (inactive)
18,O=S(=O)(c1cccc(C(F)(F)F)c1)N1c2ccccc2-n2cccc2C1c1cccnc1 (stereo not given),17.7% (inactive)
19,Cc1ccc(O)c(C(=O)c2cnn(C(=O)COc3ccc(Cl)cc3)c2)c1,4.05% (inactive)
20,CN(C)S(=O)(=O)c1ccc(N2CCCC2)c(C(=O)OCC(=O)NC2(C#N)CCCCC2)c1,-9.13% (inactive)

# Source: PubChem BioAssay
